This is a sample that favours compounds with a hit; in the whole collection about 3.5% have one here.
GPR151 activ – activators of human GPR151, primary screen, cell-based, PathHunter beta-arrestin, luminescence | 1% of 650,000 active | PathHunter beta-arrestin GPR151 cells | G-protein coupled receptor 151 (Homo sapiens), Q8TDV0 | activation, % at 11.2 µM; in the data active means activation above about 4.9%;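 further: 0% = median of compound wells and 100% = cells with positive control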
TEAD-YAP inh – TEAD-YAP interaction inhibition, primary screen, TEAD-YAP interaction inhibitor project, luminescence, HEK-TIYL cells | inhibition, % at 9.12 µM | TEAD-Gal4/YAP UAS-luciferase luminescence | AID 1259422, 2018 | 1.4% of 640,000 active; in the data active means inhibition above about 32%;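 further: 0% = median of test compound wells and 100% = reference inhibitor wells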
FBW7 activator – FBW7 E3 ligase activators, primary screen, biochemical, AlphaScreen, human; AID 1259310, 2017; F-box/WD repeat-containing protein 7 (Homo sapiens), Q969H0; normalized activity (activation), % at 26.1 µM; 0.13% of 650,000 active; AlphaScreen FBW7–phospho-cyclin E peptide binding, activator screen; in the data active means normalized activity above about 1.9%;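 further: purified mutant Fbw7 with reduced substrate affinity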
MITF inh – MITF inhibitors, primary screen, biochemical, AlphaScreen, human; Microphthalmia-associated transcription factor (Homo sapiens), O75030; AlphaScreen MITF homodimerization, bead proximity signal; inhibition, % at 2.6 µM; 0.91% of 650,000 active; AID 1259374, 2018; in the data active means inhibition above about 50%;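 further: 0% = vehicle wells with protein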
Target sequence (O75030 whole entry, looked up): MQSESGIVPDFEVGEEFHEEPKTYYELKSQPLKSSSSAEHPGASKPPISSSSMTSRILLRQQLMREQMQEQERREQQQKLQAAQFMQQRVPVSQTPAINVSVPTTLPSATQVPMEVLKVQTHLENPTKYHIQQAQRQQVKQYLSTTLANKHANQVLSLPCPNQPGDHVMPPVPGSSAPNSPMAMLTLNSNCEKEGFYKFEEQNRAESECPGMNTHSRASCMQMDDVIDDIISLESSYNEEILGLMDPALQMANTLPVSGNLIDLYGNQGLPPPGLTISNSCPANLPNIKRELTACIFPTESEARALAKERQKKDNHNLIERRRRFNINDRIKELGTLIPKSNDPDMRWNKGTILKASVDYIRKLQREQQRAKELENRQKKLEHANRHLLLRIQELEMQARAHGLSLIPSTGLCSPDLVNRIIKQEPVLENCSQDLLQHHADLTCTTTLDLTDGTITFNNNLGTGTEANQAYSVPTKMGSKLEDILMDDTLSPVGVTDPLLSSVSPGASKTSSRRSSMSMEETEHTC
Starred values were filed as active, the others as inactive; ! = not active in a repeat.

SMILES | GPR151 activ | TEAD-YAP inh | FBW7 activator | MITF inh
Clc1ccc(-c2cn3nc4c(nc3n2)CCCC4)cc1 | -1.9 | -20.0 | -0.1 | -1.7
CCOC1=NN(c2ccc([N+](=O)[O-])cc2)C(=O)/C1=C/c1cccc2ccccc12 | 1.6 | 14.0 | 0.0 | -8.7
O=C1N=C(N2CCCC(CO)C2)S/C1=C/c1cccc2ccccc12 (stereo not drawn) | -2.1 | 60.9* | -0.1 | 2.4
COc1ccc(C(NC(=O)C(C)C)c2ccc3cccnc3c2O)cc1 (stereo not drawn) | -1.1 | 74.6* | -1.7 | 50.6*
CC(C)(C)OC(=O)N/N=C/c1cccc(O)c1 | -3.9 | 84.0* | -0.2 | 3.5
Cc1noc(C)c1-c1nc(NCCOc2ccccc2)c2ncn(C3CCCCC3)c2n1 | -0.8 | 2.4 | -0.2 | -3.1
COc1cc(Nc2nc(-c3ccc(C(=O)NC4CC4)cc3)nc3c2ncn3Cc2ccc(C(F)(F)F)cc2)cc(OC)c1OC | 4.3 | 5.8 | 0.1 | 6.0
CC(C)CS(=O)(=O)C1=NN2C(=N)/C(=C\c3ccco3)C(=O)N=C2S1 | -0.2 | 2.8 | -0.2 | 9.8
Cc1ccc(C)n1-c1ccc(C(=O)O)cc1O | -0.9 | -9.5 | -0.7 | 61.6*
O=C(Nc1cc([N+](=O)[O-])ccc1F)c1cccc(Br)c1 | 1.0 | 17.6 | -0.1 | -2.6
CCOc1ccc(Br)cc1C(=O)N/N=C/c1ccc2c(c1)OCO2 | -0.5 | 33.5* | 0.1 | 6.5
CC(=O)Nc1nc(-c2ccc3c(c2)NC(=O)CO3)cs1 | -0.4 | 57.9* | 0.1 | 5.8
COc1ccc(-n2nc3c(c2NC(=O)c2cc(Cl)ccc2Cl)CS(=O)(=O)C3)cc1 | 1.5 | -0.9 | 0.0 | 7.2
N#CC1=C(N)Oc2c(ccc3cccnc23)C1c1ccc(Br)cc1 (stereo not drawn) | -1.1 | 17.4 | -1.0 | 12.4
O=C(CN1CC(=O)N2CCCC2C1=O)NCc1ccccc1 (stereo not drawn) | -2.0 | 4.8 | 0.2 | 11.8
COc1ccc2ccccc2c1/C=C1\SC(=Nc2ccc(C)cc2)NC1=O | -1.1 | 53.2* | 0.0 | -2.9
CCN(CC)C(=O)c1c(NC(=O)c2cccs2)sc2c1CCC2 | 0.0 | 35.9* | 0.1 | 18.1
Cc1ccc(OCC(=O)N2CCC[C@@H]3CN(Cc4ccsc4)CC[C@H]32)cc1 | 1.0 | 16.1 | -0.1 | 0.6
COc1cccc(C(=O)Nc2cccc(OC(=O)c3ccc(Br)cc3)c2)c1 | -2.3 | 43.7* | -0.1 | 3.2
O=C(c1cnc(N2CCN(c3ccccn3)CC2)c2ccccc12)N1CCN(Cc2ccc3c(c2)OCO3)CC1 | 2.0 | 57.3* | -0.1 | 0.4
Cc1cc(C(=O)NC2CC2)c2ccccc2n1 | 0.5 | 2.3 | 0.0 | -1.8
CC(=O)Nc1ccc(Nc2cc(-c3ccccc3)nc(N)n2)cc1 | 0.2 | -23.2 | -0.1 | 10.4
Cc1cc(NC(=O)CN2C(=O)C3C4CCC(C4)C3C2=O)no1 (stereo not drawn) | -1.1 | -0.1 | 0.0 | -2.6
O=C(c1ccc([N+](=O)[O-])cc1)n1cc2c(n1)-c1ccccc1OC2 | 0.0 | -5.0 | 0.1 | 2.9
COc1ccccc1NC(=S)N/N=C(\C)c1ccc(C#N)cc1 | 2.7 | -6.1 | -0.1 | -12.9
SMILES | GPR151 activ | TEAD-YAP inh | FBW7 activator | MITF inh
CC(=O)c1ccc2c(c1)C(=Cc1ccccc1)c1cc(C(C)=O)ccc1-2 | 1.7 | -4.5 | -0.1 | 12.7
O=c1nc(N/N=C/c2ccc(Cl)cc2Cl)cn[nH]1 | -6.6 | 67.0* | 0.0 | 6.6
COc1ccc(CCNc2nc(-c3cccc(N)c3)ncc2C)cc1 | 0.1 | 44.4* | -0.1 | 0.8
COc1ccc(N2Cc3ccc(C(=O)NN)cc3C2)cc1 | 0.4 | -34.8 | 0.1 | 26.1
COc1ccccc1N1CCN(CC(O)COc2cccc3ccccc23)CC1 (stereo not drawn) | -0.3 | 38.4*! | 0.2 | 12.5
Cc1nc(N=Nc2ccc(S(=O)(=O)O)cc2S(=O)(=O)O)c(COP(=O)(O)O)c(C=O)c1O | 1.5 | 2.8 | 0.1 | 74.8*!
CCOCCCNC(=O)c1ccc(CNC(=O)c2ccc(Br)cc2)cc1 | -1.4 | 7.1 | 1.5 | 18.7
CCOc1cc2oc(=O)cc(CC)c2cc1Cl | -0.1 | 4.5 | -0.1 | 3.1
NC(=O)c1ccc(N=Cc2cc(Br)ccc2O)cc1 | 2.3 | -3.0 | -0.1 | -5.5
CCc1nc2sc(C(N)=O)c(N)c2c2c1CCCC2 | -1.3 | 38.2* | 0.2 | -15.4
CCOc1ccc(/C=C2/NC(=O)N(CC(=O)Nc3cccc(C)c3)C2=O)c(OCC)c1 | -0.4 | 5.0 | 2.8* | 0.8
Cc1cccc(NC(=O)CSCCO)c1C | -0.8 | 13.4 | 0.3 | 8.2
O=C(Cc1c(F)cccc1Cl)N1CCC(c2cccnc2)CC1 | 0.6 | 5.0 | 0.1 | 4.4
Clc1ccccc1/C=C/c1nc(-c2ccccn2)no1 | -11.8 | 85.3* | 0.1 | 9.2
Nc1ccc2oc(-c3cc(Br)ccc3Cl)nc2c1 | 0.0 | 41.3* | 0.3 | -3.1
COc1ccc(S(=O)(=O)Oc2ccccc2NC(C)=O)c2ccccc12 | 0.3 | 54.9* | 0.0 | 2.1
CC(=O)NC(c1cccc([N+](=O)[O-])c1)c1ccc2cccnc2c1O (stereo not drawn) | -0.3 | 82.7* | -2.0 | 74.3*
CCOC(=O)c1sc(NC(=O)CSc2nnc(CNC(=O)c3ccco3)n2-c2ccc(F)cc2)c(C(=O)OCC)c1C | -0.9 | -1.5 | 0.0 | -13.9
CCOC(=O)N1CCC(Nc2ncnc3c2cnn3-c2ccc(C)cc2C)CC1 | -0.7 | 39.3* | -0.4 | -6.0
COc1ccc(N=Cc2sc3ccccc3c2O)cc1 | -10.4 | 85.3* | 0.0 | -9.0
COc1ccc(CNc2c(-c3ccc(O)cc3O)nc3cnccn23)cc1 | -0.1 | 64.6* | -0.1 | -4.0
O=C(Nc1nc(-c2c[nH]c3ccccc23)cs1)c1n[nH]c(=O)c2ccccc12 | 2.1 | 36.2* | 0.1 | -3.7
Cc1nc2ccccn2c1C(=O)NCc1ccc2c(c1)OCO2 | 0.0 | 6.3 | 0.9 | 13.6
Cc1ccc(NC(=O)CSc2nc3ccccc3c(=O)n2C2CCCC2)cc1 | 0.0 | 31.6 | 0.0 | 2.0
Cc1ccccc1-n1ncc2c(SCC(=O)N3CCCC3)ncnc21 | -0.3 | -59.6 | -0.1 | 8.9
SMILES | GPR151 activ | TEAD-YAP inh | FBW7 activator | MITF inh
Cn1c(SCc2nc(-c3cccs3)no2)nnc1-c1ccco1 | 2.1 | 4.4 | 0.1 | 9.2
COc1ccc(N(C)S(=O)(=O)c2cccc3cccnc23)c(OC)c1 | -0.3 | 39.0* | -0.1 | -10.2
O=C(N/N=C\c1ccc(O)cc1O)C(=O)N/N=C/c1ccc(O)cc1O | -0.5 | 13.3 | -1.3 | 68.8*
CCS(=O)(=O)N1CCN(Cc2ccccc2[N+](=O)[O-])CC1 | 0.2 | 2.1 | 0.0 | -0.6
O=C(Nc1nnc(-c2ccc3c(c2)OCCO3)o1)c1ccccc1Br | -1.2 | 67.7* | 0.0 | 20.9
Clc1cccc(OCCN2CCNCC2)c1 | -1.9 | 2.9 | 1.0 | 49.0
